Reference: PMC6212790, “How bacterial xenogeneic silencer rok distinguishes foreign from self DNA in its resident genome”
The full ranking holds about 33,000 sequences; the median of “e-score” is about -0.037, and the highest 2% start at about 0.34. Many of the other results were omitted from the sample, so the highest values are more common in it than they were.

What follows are sequences tested against T1, GST-Rok (full length) (Bacillus subtilis subsp. subtilis str. …, UniProt O34857 1-191) (assay: protein binding microarray; Rok is a gene silencer of Bacillus subtilis; high values mean tight binding). Conditions: protein: recombinant; tags: GST (pTH5325, pDEST15-Magic modified); dsDNA, one strand shown.
T1 sequence: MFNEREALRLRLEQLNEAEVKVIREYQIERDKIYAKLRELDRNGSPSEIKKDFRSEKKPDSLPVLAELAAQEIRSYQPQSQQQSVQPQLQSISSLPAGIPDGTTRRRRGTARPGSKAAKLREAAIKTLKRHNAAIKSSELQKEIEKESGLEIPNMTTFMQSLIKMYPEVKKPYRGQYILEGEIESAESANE
Method in brief: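 Every oligonucleotide joins a 25-mer constant primer to a 35-mer variable part drawn from a de Bruijn sequence of order 10, so each non-palindromic 8-mer appears at least 32 times and each palindromic 8-mer 16 times. The preference for every 8-mer is reported as a unitless, rank-based enrichment score (E-score). This score spans 0.5 for the most favored 8-mer to −0.5 for the most disfavored.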

Sequence | binding signal [E-score]
CCACTATA | 0.162
CGATACTA | 0.328
ACCGATCC | -0.198
AATATATC | 0.412
CCAGATAG | 0.188
TCTATAGA | 0.36
AAACTAAC | 0.233
CACTATAA | 0.303
TAGTAACA | 0.366
AACTACTC | 0.381
ATGTTATA | 0.35
AACGGCTG | 0.0377
AGTACTAA | 0.357
CAATTCTA | 0.278
CATATCTA | 0.293
CGTATACA | 0.227
TATACACA | 0.2
CGATAGAA | 0.344
AACCAGCT | -0.112
GTAGATAC | 0.359
GATTTACA | 0.345
AGTATTTG | 0.31
CAAATGTA | 0.289
TAAATTTA | 0.361
CGAAGCAA | -0.114

Sequence | binding signal [E-score]
ACTTATAT | 0.332
CTAGTTTA | 0.383
GCAACTAC | 0.308
GGTGTGTA | 0.271
ACGTATAT | 0.365
TATGTCGA | 0.132
CTATACTA | 0.288
CACAAAGC | 0.0266
TAAAACTA | 0.375
ATGCAAAA | 0.086
GGTATATA | 0.386
AATATAGC | 0.32
GATTGCAA | 0.0926
ACCTAGTA | 0.292
ATTCGAAT | 0.342
CAACTACA | 0.18
GGCAGCTA | -0.0821
GATATATC | 0.39
AAGGTAGT | 0.354
CTAGGTCA | -0.0595
CGCAGACA | -0.162
AATTTATA | 0.435
GGTTACTA | 0.163
CGGCATGA | -0.101
CATTTCTA | 0.288

Sequence | binding signal [E-score]
AGTATTTC | 0.332
CAAACCAG | -0.185
GTCAACAA | 0.0786
AGAGTCGA | -0.0761
CTATTAAA | 0.116
CGTATATC | 0.196
AGTACTAG | 0.385
ATACCTAC | 0.351
GTATACTA | 0.378
GTCCCGCA | -0.196
ACATTTAC | 0.313
GGTCGTAA | 0.0357
ACGGTAGT | 0.373
GTAAACTA | 0.351
AAACTAGC | 0.362
AAAGAATA | 0.138
AGAGTGAA | -0.0866
CAATAATG | 0.0655
GTATTAAA | 0.109
GAAGTATA | 0.169
AAGAGCGA | -0.102
AGTAATCG | 0.0386
ATAGTATG | 0.359
ATTAAGAA | 0.154
ACTACAAG | 0.22

Sequence | binding signal [E-score]
CTGTAGAA | 0.345
GAAATACC | 0.175
GGCTTCAA | -0.0517
AACGTAGT | 0.0637
TACTACCA | 0.386
CCGGTATA | -0.0189
GACTACCA | 0.095
CTCCCAAC | -0.0944
CGCGATGC | -0.0559
AGTAACTC | 0.0592
TTCCCCAA | -0.0604
AATTGGTA | 0.339
GTAAAATA | 0.328
CAAATCTG | -0.00951
AAGTCAAT | 0.226
CTACCTAG | 0.235
CTCACTGC | 0.0486
AACTAGAT | 0.369
ATAATGTG | 0.201
ATATTCAT | 0.319
ACATATTG | 0.148
ACAGAAGG | -0.105
ATTACTAA | 0.357
ACAGTGTA | 0.268
AATACATT | 0.252

Sequence | binding signal [E-score]
CATATAGG | 0.175
ATACAATC | 0.192
AACATACT | 0.136
CGCCAGTA | -0.111
CTAGATGA | 0.0637
AAAAACTA | 0.417
ACTGCTAG | -0.0701
CCAGACGG | -0.108
TTATACAA | 0.294
AATATATG | 0.33
ACTATATC | 0.331
GATCATTA | 0.355
TCCTACAA | 0.0302
AAGTTTTG | 0.00498
GGACTATA | 0.0812
GTTAACGA | 0.241
ACCATGTA | 0.385
AACTACTG | 0.436
ACCAACAA | -0.105
ATTATCTA | 0.412
ACTTTTAA | 0.158
AATTCTAA | 0.252
CTAAAATA | 0.262
ATATTAAC | 0.298
AATTTTAT | 0.273

Sequence | binding signal [E-score]
CAGGACGG | -0.164
CACCTAAA | 0.131
AAACATCT | 0.0882
CTTTTTTC | 0.0367
ATACCATC | 0.198
CTAGTATC | 0.241
CCTACTTC | 0.211
ACTACTCT | 0.184
GATATGGA | 0.139
GACCAGTA | 0.0441
AGGATTAG | 0.158
CTATTTTC | 0.344
TAGTACGA | 0.359
CCTTAATC | -0.174
AAATATTC | 0.251
CTACTACC | 0.303
CGCCCTAC | -0.152
CGAAACCA | -0.108
CTACATTA | 0.355
AAACTAGG | 0.252
GAACTACA | 0.222
ATACTTTA | 0.239
CATGGTAG | 0.168
GATCGATA | 0.269
CGAGTTAA | 0.153

Sequence | binding signal [E-score]
TTATTAAA | 0.168
AGAGACTA | 0.093
CGAAATTA | 0.269
ATTGTTCA | 0.126
CTGGACTA | 0.0592
GGCATTAA | -0.00985
AGCTACCT | 0.164
GCATAGGC | -0.0277
AGGTAGTG | 0.0916
GCAGAACC | -0.0431
TTATTGAA | -0.0458
ATTGTACA | 0.369
ATAATATA | 0.453
CTCTAAAC | 0.0676
ATTATTAA | 0.0696
ATAGATAG | 0.34
GCGTACTA | 0.082
ATACCGAG | 0.116
ACATGTAG | 0.338
CATAGAAA | 0.129
ATACTAAC | 0.199
CATATTAA | 0.268
AAGTGAGC | -0.093
ACAACTAG | 0.351
AAGCGCAG | -0.165

Sequence | binding signal [E-score]
CGTTAAGA | -0.0916
TAATAATA | 0.395
AAATAGCA | 0.0964
ACCGAGCG | -0.175
AAACATAG | 0.247
CTGGCTCA | 0.0475
CTATATTA | 0.384
AGTGATAC | 0.231
ATTCGAAA | 0.159
AGATATAC | 0.238
AATATATT | 0.41
AAACGTCT | -0.171
AACAAACA | 0.0686
CAGTTACA | 0.24
CATTTGCG | -0.059
CCTGAGCA | -0.194
AGAAAACC | -0.176
CAAGTTGC | -0.00109
ATAACATA | 0.365
GTAAGCAA | 0.0243
ATACGGTG | 0.0458
CCTACTAG | 0.0992
ATGGGCTA | 0.0395
CCTCTCTA | -0.198
GTATTAGA | 0.22

Sequence | binding signal [E-score]
ACAACTAC | 0.311
ACAAGTCG | -0.122
GGTCTACA | 0.0329
AATGGAGT | 0.0603
CATATATC | 0.25
AGGTTACG | -0.0671
ATTCTACG | 0.18
CAAACAAC | 0.00627
GTCGGCAA | -0.0858
ACTATACG | 0.0122
ACTTTCTA | 0.386
ATTTATTA | 0.312
CGTTCTGA | -0.0208
ACGGCTTA | -0.0338
ACCGGCAA | -0.0643
ACCGGACT | -0.00817
AACTAGTA | 0.471
AAAATATG | 0.278
AATATAAT | 0.228
AACTAGGC | 0.118
AGACTATA | 0.286
